D2 PAM-1: D2 dopamine receptor (human) potentiation | 340,000 compounds, 0.34% hits | potentiation, % at 10 µM | AID 485347 | HEK293 T-REx D2, calcium flux, EC20 dopamine potentiation;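 active = potentiation over 3 SD above the plate norm, cut at about 30% in these data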; note: 0% is about no effect
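Potentiation of an EC20 dopamine calcium response measured kinetically over 180 s, after a preceding 180 s compound-only read flagging agonists. Cells: inducible Hek293 Trex D2 line, 4000/well, cultured overnight at 30 C before dye loading.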
D2 ag-1: activates the human D2 dopamine receptor. P14416. DiscoveRx PathHunter D2 beta-arrestin, luminescence, 90 min; 100% = 57 uM dopamine signal. activation, % (no concentration beside the values). 360,000 compounds, 0.084% hits; in the data active = activation above about 40%; inconclusive = between about 15% and that limit
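DiscoveRx PathHunter D2 beta-arrestin cells (2,100/well) attached overnight, then compound-stimulated 90 min at 37 C in HBSS/10 mM HEPES/0.1% Tween-20 buffer; beta-galactosidase complementation read by luminescence after 1 h at ambient temperature. Dopamine 57 uM final (EC100) as control.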
D2 PAM-2: positive allosteric modulators of human D2 dopamine receptor | P14416 | DiscoveRx D2 beta-arrestin cells, luminescence, 90 min; 100% = 57 uM dopamine signal | potentiation, % (concentration not given with the values) | 360,000 compounds, 0.23% hits; in the data active = potentiation above about 50%; inconclusive = mostly about 30% to 49%
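D2 cells co-treated with compound plus 50 nM dopamine (EC20) for 90 min at 37 deg C to detect potentiation. Beta-arrestin recruitment was read as enzyme-fragment luminescence after 1 h at ambient temperature. Full response was set by 57 uM dopamine.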
D2 antag: antagonists of human D2 dopamine receptor | P14416 | HEK293 TREx D2 cells, calcium flux, dopamine EC80 | inhibition, % at 10 µM | 340,000 compounds, 2% hits | AID 485344; in the data active = inhibition above about 30%; inactive = below that, where a call was filed; note: 0% is about no effect
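Cells plated overnight at 30 C with tetracycline; no-wash calcium dye, 30–90 min RT; 10 s baseline; compound pinned; 180 s read; EC80 dopamine added; another 180 s read.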
D2 ag-2: agonists of human D2 dopamine receptor | 340,000 compounds, 0.53% hits | AID 485358 | HEK293 T-REx D2 cells, calcium flux agonist mode | activation, % at 2 µM | P14416;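 active = activation over 3 SD above normal in the single-dose calcium agonist read, cut at about 30% in these data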; note: 0% is about no effect
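Tetracycline-induced HEK293 Trex cells with D2 receptor force-coupled to calcium signaling, plated overnight at 30 C and loaded with no-wash calcium dye. Calcium flux read kinetically for 180 s after compound addition; responses flag agonists.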
D3 ag: D3 receptor agonism confirmed, beta-arrestin readout; shares compounds with D2 ag-2; DiscoveRx D3 beta-arrestin cells, luminescence, 90 min; Potency, µM (doses to about 76.9 µM), for the others: top-dose activation, actives largely listed as activators; 2,300 compounds, 4% hits;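 note: potency is the fitted concentration of half-maximal effect; 100% = dopamine control response; nearly all actives have a fitted effect of over 70% in size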
Target sequence (P35462 whole entry, looked up): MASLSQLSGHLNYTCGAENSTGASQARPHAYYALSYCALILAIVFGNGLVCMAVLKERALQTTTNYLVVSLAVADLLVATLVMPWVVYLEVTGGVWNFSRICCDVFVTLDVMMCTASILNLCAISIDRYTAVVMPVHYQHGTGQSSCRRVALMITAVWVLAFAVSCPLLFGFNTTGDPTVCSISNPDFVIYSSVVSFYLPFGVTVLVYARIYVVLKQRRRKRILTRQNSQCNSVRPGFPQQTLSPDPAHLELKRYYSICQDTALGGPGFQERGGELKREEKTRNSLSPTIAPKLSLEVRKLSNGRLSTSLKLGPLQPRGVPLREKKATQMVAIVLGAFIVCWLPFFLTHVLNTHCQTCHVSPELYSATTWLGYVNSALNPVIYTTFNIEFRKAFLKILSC
D2 ag-3: D2 receptor agonism, beta-arrestin counterscreen. shares compounds with D2 ag-2. DiscoveRx PathHunter D2 beta-arrestin, luminescence, 90 min; response scale: percent relative to full dopamine signal. Potency, µM (top dose mostly 76.9 µM), inactives show top-dose activation, actives largely listed as activators. 2,300 compounds, 5.9% hits. AID 720507; note: potency is the fitted concentration of half-maximal effect; % of control where 0% means no effect; nearly all actives have a fitted effect of over 70% in size
An asterisk follows results filed as active; ? = inconclusive; . = no result shown. An excerpt weighted towards active compounds, which were near 2.4% of everything screened. Unless noted, calls come from the whole dose curve; as a rule, active = well fitted activation curve with a large enough effect; inconclusive = small, poorly fitted or top-dose-only effect; inactive = flat fitted curve, though single readings scatter.

SMILES	D2 PAM-1	D2 ag-1	D2 PAM-2	D2 antag	D2 ag-2	D3 ag	D2 ag-3
Cc1c(C)n(C)c2ccc(C(=O)NCCCN3CCN(c4ccccc4F)CC3)cc12	-38.8	8.9	-32.9	98.3*	66.7*	8.6%	14.5%
CCC(NC(=O)Nc1cc(Cl)ccc1OC)c1c(-n2cccc2)sc2c1CCN(C)C2 (stereo unspecified)	-7.1	.	.	.	0.8	.	.
Cn1c(=O)[nH]c(=O)c2c1nc(CN1CCN(c3ccc(F)cc3)CC1)n2CCCc1ccccc1	-2.8	0.1	-16.3	-10.2	-0.3	.	.
CCN(CC)S(=O)(=O)c1cccc(C(=O)N/N=C2\CC(=O)CC(C)(C)C2)c1	-16.7	-0.4	4.1	-15.6	0.7	-3.2%	1.9%
CCOc1ccccc1CNC(=O)c1cc(-c2ccc(Cl)s2)nc2ccccc12	0.0	.	.	.	0.7	.	.
COc1cccc(-c2cnc(NCc3ccccc3Cl)n2C)c1	-26.5	.	.	.	-0.4	.	.
COc1ccccc1N1CCN(CC(=O)Nc2nc(C)c(C(=O)N(C)C)s2)CC1	-5.7	3.4	-19.3	12.1	0.2	-6.6%	-4.6%
Cc1ccc(C)c(NC(=O)CCN2CCN(c3ccccc3F)CC2)c1	-16.0	-5.1	-15.5	66.9*	46.7*	?	8.9%
COc1ccc(S(=O)(=O)N2CCOC23CCN(C(=O)c2ccccc2OC)CC3)cc1	5.5	0.2	-0.8	7.7	-0.2	.	.
C/C=C(\C)CN1CCN(c2ccccc2)CC1	-20.8	13.3	-10.1	74.8*	79.1*	1.9%	24.8%
O=C(NC(=S)Nc1ccc(CN2CCOCC2)cc1)c1ccccc1[N+](=O)[O-]	.	-0.9	-0.9	.	.	-20.9%	-0.9%
CC(=O)c1cccc(NC(=O)CSc2nc(=O)n(Cc3ccco3)c3c2CCC3)c1	8.2	.	.	.	0.7	.	.
COc1ccc(/C=N/NC(=O)CCN2CCN(c3ccccc3)CC2)c(OC)c1OC	-23.6	?	-10.4	84.0*	79.6*	10.7%	?
C=CCOC(=O)c1cc(-c2ccc(/C=C3\C(=O)NC(=O)C(C#N)=C3C)o2)ccc1Cl	-3.7	-1.0	2.4	-13.8	0.1	.	.
COC(=O)c1[nH]c2cccc(OC)c2c1NC(=O)CCN1CCN(c2ccccc2OC)CC1	-19.6	3.9	-12.8	83.3*	53.1*	-8.1%	19.9%
Cc1ccc(C)c(OCC(=O)NNC(=O)CCN2CCN(c3ccccc3)CC2)c1	-33.0	14.5	-13.1	80.0*	78.1*	18.4%	?
COc1ccc(NC(=O)Cc2cccs2)cc1S(=O)(=O)N1CCCCC1	.	0.0	-20.6	.	.	.	.
OC(COc1ccc2c(c1)OCO2)CN1CCN(c2ccccc2)CC1 (stereo unspecified)	-32.4	?	-13.6	81.5*	71.3*	?	?
c1ccc2c3c([nH]c2c1)CCNC3	-26.1	0.7	-8.8	12.8	20.3	23.7%	9.8%
CCNC(=O)C(=O)Nc1ccc([N+](=O)[O-])cc1	-9.1	-1.4	-10.3	-23.2	25.2	-1.2%	-0.7%
Cc1cc(C(=O)OCC(=O)NNC(=O)c2cccs2)ccc1[N+](=O)[O-]	11.5	1.9	-1.6	-11.7	0.5	.	.
CCCCCCCCOc1ccc(C2CC(=O)NC2=O)cc1 (stereo unspecified)	1.0	-3.9	-8.9	-0.8	0.6	.	.
Cc1ccc(C(=O)OC(C)C(=O)NC(C)CCc2ccccc2)o1 (stereo unspecified)	10.6	-2.3	-0.8	-35.0	0.2	-6.4%	-0.9%
Cc1cc(C)cc(OCC(=O)NC(Cc2c[nH]c3ccccc23)C(=O)O)c1 (stereo unspecified)	-4.9	.	.	.	0.2	.	.
O=C(c1cccs1)N(Cc1ccco1)C1CCS(=O)(=O)C1 (stereo unspecified)	-19.9	?	20.8	40.8*	58.4*	16.6%	24.8%
SMILES	D2 PAM-1	D2 ag-1	D2 PAM-2	D2 antag	D2 ag-2	D3 ag	D2 ag-3
CCOC(=O)c1c(NC(=O)c2noc3c2CC(C(C)(C)C)CC3)sc2c1CCCC2 (stereo unspecified)	-4.8	.	.	.	1.1	.	.
CC(C)C[C@@H](CO)N1CCN(CCCc2ccccc2)CCC1=O	7.6	-2.0	-7.3	34.7*	-0.8	-1.3%	17.9%
Nc1ccn(CC(=O)NCc2ccc3[nH]ccc3c2)c(=O)n1	-2.4	-4.0	-4.9	7.4	0.0	11.9%	?
Nc1c(C(=O)c2ccc(Cl)cc2)sc2nsc(SCCN3CCOCC3)c12	10.9	-0.8	-4.5	-7.7	16.2	2.1%	2.5%
CCCCNC(=O)CCCN1C(=O)CCn2nc(-c3cccn3C)cc21	-0.4	.	.	.	-2.1	.	.
CCOC(=O)N1CCC(N2CCN(Cc3ccccc3)C(CCO)C2)CC1 (stereo unspecified)	-13.0	?	-2.2	76.2*	78.4*	-0.4%	?
CCOc1ccccc1CNC(=O)CCn1ccc2cc(S(=O)(=O)N3CCC(C)CC3)ccc21	5.7	.	.	.	.	.	.
Cc1n[nH]c(C)c1CCC(=O)N/N=C/c1cccs1	6.0	3.5	-3.1	5.2	-1.1	2.8%	1.3%
CC12CCC(=O)N1C(C(=O)N1CCN(c3ccccc3)CC1)CS2 (stereo unspecified)	-9.0	2.3	-4.8	19.4	0.9	.	.
O=C1N=C(N2CCOCC2)S/C1=C/c1ccc(-c2ccc(F)cc2)o1	-20.5	?	6.2	-4.6	55.2*	2.6%	?
C/C=C(\C)CN1CCN(c2ccccc2F)CC1	-11.0	10.7	-8.7	65.4*	38.0*	2.7%	19.1%
CCOC(=O)C1CCN(CCC(=O)Nc2ccc(Cl)cc2)CC1	-30.1	3.4	-41.4	18.0	3.2	.	.
CSc1ccc(NC(=O)NCCCN2CCN(c3ccccc3F)CC2)cc1	-19.5	?	3.1	100.3*	69.4*	?	?
CCOc1ccc(/C=C/c2nc(C#N)c(N3CCN(c4ccc(OC)cc4)CC3)o2)cc1	-1.0	.	.	.	0.3	.	.
Cc1ccccc1OC(=O)CSc1nnc(-c2ccc3c(c2)OCO3)o1	0.6	.	.	.	-0.8	.	.
COc1ccc(C2NC(=O)NC(C)=C2C(=O)Nc2cc(C)cc(C)c2)c(OC)c1 (stereo unspecified)	9.6	.	.	.	1.5	.	.
N#Cc1c(/N=C/c2ccc(-c3ccccc3C(=O)O)o2)sc2c1CCCC2	-10.9	13.7	14.4	-13.4	65.8*	?	?
Cc1cc(-c2ccc(S(=O)(=O)Nc3ccc(Cl)cc3C)cc2)on1	2.3	.	.	.	0.1	.	.
Cc1cccc(CCNC(=O)C2CCC(CNS(=O)(=O)c3c(C)cc(C)cc3C)CC2)c1 (stereo unspecified)	4.9	.	.	.	1.8	.	.
COc1ccc(Cl)cc1NC(=S)N1CCN(c2ncccn2)CC1	4.9	2.4	-1.8	12.5	12.4	.	.

High-throughput results deposited in PubChem BioAssay by National Center for Advancing Translational Sciences (NCATS).
